Measured values taken from PubChem BioAssay (EPA / NIEHS).
The source made the active and inactive calls. The calls were made as follows: active = hit-call score of the fitted dose curve at least 0.9, where 1 is the maximum; inactive = score below 0.9.

Tests used:
[1] = target: Transcription factor E2F1 (Homo sapiens) (UniProt Q01094); assay: ATG_E2F_CIS: Attagene CIS-FACTORIAL HepG2 Assay for human E2F Transcription Factor 1 (AID 2282935); details: HepG2 Attagene cis-reporter, E2F reporter RNA transcripts; actives raise or lower the signal
Outline: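 Cis-element reporter mRNA induction in transiently transfected HepG2, 24 h exposure. Activity fitted in both directions relative to DMSO negative control.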

[2] = ATG_E_Box_CIS: Attagene CIS-FACTORIAL HepG2 Assay for human Enhancer Box (E-box) (AID 2282936); details: HepG2 E-box cis-reporter transcription, actives raise or lower the signal
Outline: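 Cells: HepG2 (human liver), transient MRTU transfection. Exposure 24 h. RNA → oligo(dT) RT → PCR → 6-FAM label → HpaI → CE. Activity fitted both directions relative to DMSO.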

[3] = ATG_M_61_CIS: Attagene CIS-FACTORIAL HepG2 Assay for M61 Transcription Factor (Internal Marker) (AID 2282937); details: HepG2 Attagene CIS-FACTORIAL M61 internal marker reporter; actives raise or lower the signal
Outline: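 Readout: fluorescent reporter mRNA fragments resolved by capillary electrophoresis after RT-PCR. Transiently transfected human HepG2 cells carried MRTU constructs reporting endogenous TF activity; 24 h chemical exposure; gain or loss of signal fitted relative to DMSO.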

[4] = ATG_EGR_CIS: Attagene CIS-FACTORIAL HepG2 Assay for human Early Growth Response 1 (EGR1) (AID 2282938); details: HepG2 Attagene CIS-FACTORIAL EGR reporter mRNA; actives raise or lower the signal
Outline: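 Read-out: fluorescent reporter-mRNA fragments resolved by capillary electrophoresis after RT-PCR, 24 h post-dose in transiently transfected HepG2. Endogenous transcription-factor activity reported via cis-element-regulated reporter units; gain or loss fitted relative to DMSO.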

[5] = ATG_M_19_CIS: Attagene CIS-FACTORIAL HepG2 Assay for M19 Transcription Factor (Internal Marker) (AID 2282939); details: HepG2 Attagene CIS-FACTORIAL M19 internal marker reporter; actives raise or lower the signal
Outline: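 HepG2 cells transiently transfected with cis-regulated multiplexed reporter units, dosed 24 h. Reporter mRNA quantified by RT-PCR and capillary electrophoresis; internal background marker fitted bidirectionally versus DMSO.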

[6] = ATG_Ets_CIS: Attagene CIS-FACTORIAL HepG2 Assay for human Erythroblast Transformation Specific (ETS) (AID 2282941); details: HepG2 ETS cis-reporter transcription, actives raise or lower the signal
Outline: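 HepG2 cells transiently transfected with cis-promoter reporter transcription units were dosed for 24 h; reporter mRNA was measured by RT-PCR, 6-FAM primer extension, HpaI digestion and capillary electrophoresis, with bidirectional fitting against DMSO baseline.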

[7] = target: Hepatocyte nuclear factor 3-beta (Homo sapiens) (UniProt Q9Y261); assay: ATG_FoxA2_CIS: Attagene CIS-FACTORIAL HepG2 Assay for human Forkhead box A2 (FOXA2) (AID 2282942); details: HepG2 cis-reporter transcription factor activity, 24 h; actives raise or lower the signal
Outline: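 Readout: fluorescent reporter transcripts resolved by capillary electrophoresis after RT-PCR. Transiently transfected HepG2, 24 h compound exposure, endogenous TF activity at cis promoter elements. Gain or loss of signal fitted relative to DMSO.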

[8] = ATG_FoxO_CIS: Attagene CIS-FACTORIAL HepG2 Assay for human Forkhead box O (FoxO) (AID 2282943); details: HepG2 Attagene cis-reporter, FoxO element, mRNA; actives raise or lower the signal
Outline: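 Endogenous transcription factor activity read from multiplexed cis-promoter reporter transcripts in transiently transfected HepG2, 24 h after dosing. Reporter RNA measured via RT-PCR plus capillary electrophoresis of FAM-labeled products; gain or loss relative to DMSO.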

[9] = ATG_GATA_CIS: Attagene CIS-FACTORIAL HepG2 Assay for human GATA Binding Protein (AID 2282944); details: HepG2 GATA cis-element reporter, Attagene multiplex mRNA; actives raise or lower the signal
Outline: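 HepG2 cells transiently transfected with multiplexed cis-element reporter units measure endogenous GATA activity; after 24 h compound exposure, reporter mRNA quantified by RT-PCR and capillary electrophoresis. Changes fitted in both directions vs DMSO.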

[10] = ATG_GLI_CIS: Attagene CIS-FACTORIAL HepG2 Assay for human Zinc Finger Protein GLI1 (AID 2282945); details: HepG2, Attagene cis-factorial reporter mRNA, GLI element; actives raise or lower the signal
Outline: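 Bidirectional curve fits relative to DMSO, using reporter mRNA levels from RT-PCR plus capillary electrophoresis. Cells were HepG2 transiently carrying cis-regulated reporter constructs, harvested 24 h after dosing.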

[11] = ATG_ISRE_CIS: Attagene CIS-FACTORIAL HepG2 Assay for human Interferon Regulatory Factor 1 (IRF1) binding to an Interferon-Stimulated Response Element (ISRE) (AID 2282948); details: HepG2 ISRE cis-reporter (Attagene), mRNA transcription readout; actives raise or lower the signal
Outline: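 HepG2 cells transiently transfected with multiplexed cis-promoter reporter units; after 24 h compound exposure, reporter mRNA quantified by RT-PCR, FAM labelling, HpaI digestion and capillary electrophoresis. Bidirectional fit versus DMSO baseline.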

[12] = ATG_M_32_CIS: Attagene CIS-FACTORIAL HepG2 Assay for M32 Transcription Factor (Internal Marker) (AID 2282949); details: HepG2 Attagene cis-factorial M32 reporter, mRNA; actives raise or lower the signal;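 also: background control marker of the multiplexed CIS panel rather than a real target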
Outline: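 Fluorescent capillary electrophoresis peaks of HpaI-digested, FAM-labelled RT-PCR reporter products give the signal. Source: transiently transfected human liver HepG2 cells, 24 h after chemical dosing; bidirectional fitting against DMSO.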

[13] = ATG_M_06_CIS: Attagene CIS-FACTORIAL HepG2 Assay for M06 Transcription Factor (Internal Marker) (AID 2282950); details: HepG2 Attagene CIS-FACTORIAL M06 internal marker reporter; actives raise or lower the signal
Outline: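 Internal background marker within multiplexed cis-reporter HepG2 system. Cells transiently transfected, dosed 24 h; reporter mRNA measured by RT-PCR, HpaI digestion and capillary electrophoresis. Bidirectional fit relative to DMSO.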

[14] = target: Hypoxia-inducible factor 1-alpha (Homo sapiens) (UniProt Q16665); assay: ATG_HIF1a_CIS: Attagene CIS-FACTORIAL HepG2 Assay for human Hypoxia Inducible Factor 1 (HIF1A) (AID 2282951); details: HepG2 Attagene cis-factorial HIF1a reporter transcription; actives raise or lower the signal
Outline: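 RT-PCR/capillary electrophoresis fluorescence readout of reporter transcripts from endogenous-TF-driven cis elements in transfected HepG2 cells, 24 h exposure; activity fitted in both directions against DMSO controls.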

[15] = target: Hepatocyte nuclear factor 6 (Homo sapiens) (UniProt Q9UBC0); assay: ATG_HNF6_CIS: Attagene CIS-FACTORIAL HepG2 Assay for human Hepatocyte Nuclear Factor 6 (HNF6) (AID 2282952); details: HepG2 Attagene cis-factorial HNF6 reporter transcription; actives raise or lower the signal
Outline: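 HepG2, transient MRTU transfection (cis promoters); 24 h chemical exposure; total RNA → oligo(dT) RT → PCR → 6-FAM labelling → HpaI cut → CE; bidirectional fit vs DMSO.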

[16] = target: Heat shock factor protein 1 (Homo sapiens) (UniProt Q00613); assay: ATG_HSE_CIS: Attagene CIS-FACTORIAL HepG2 Assay for human Heat Shock Transcription Factor 1 (HSE) (AID 2282953); details: HepG2 HSE cis-reporter, Attagene RNA transcription; actives raise or lower the signal
Outline: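 HepG2 cells transfected with cis-promoter reporter units sensing endogenous transcription factor activity; reporter mRNA quantified 24 h post-dose by RT-PCR and capillary electrophoresis of 6-FAM-labelled products. Bidirectional fitting against DMSO.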

[17] = ATG_MRE_CIS: Attagene CIS-FACTORIAL HepG2 Assay for human Metal Responsive Element (MRE) (AID 2282954); details: HepG2 MRE cis-reporter transcription, Attagene multiplex; actives raise or lower the signal
Outline: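 Transient MRTU transfection of HepG2 (FuGene 6); 24 h dosing; total RNA → oligo(dT) RT, PCR, 6-FAM primer extension, HpaI cut, CE. Bidirectional fit vs DMSO.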

[18] = ATG_ERE_CIS: Attagene CIS-FACTORIAL HepG2 Assay for Estrogen Response Element (ERE) (AID 2282940); details: HepG2 ERE cis-reporter, Attagene RNA transcript; actives raise or lower the signal
Outline: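 HepG2 cells transiently transfected with multiplexed cis-element reporter units, measuring endogenous transcription factor activity; ERE reporter mRNA quantified after 24 h exposure by RT-PCR, fluorescent labelling, HpaI digestion and capillary electrophoresis. Bidirectional change versus DMSO.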

[19] = ATG_GRE_CIS: Attagene CIS-FACTORIAL HepG2 Assay for human Glucocorticoid Response Elements (GRE) (AID 2282947); details: HepG2 GRE cis-reporter, Attagene multiplex mRNA; actives raise or lower the signal
Outline: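 Transient MRTU transfection of human HepG2 liver cells; cis-regulated reporters report endogenous factors. 24 h dosing → RNA isolation → RT-PCR → 6-FAM primer extension → HpaI cut → CE fragment analysis. Bidirectional fit, DMSO negative control.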

[20] = target: Bile acid receptor (Homo sapiens) (UniProt Q96RI1); assay: ATG_IR1_CIS: Attagene CIS-FACTORIAL HepG2 Assay for human Nuclear Receptor Subfamily 1 Group H Member 4 (NR1H4), IR1 submotif (AID 2282946); details: IR1 reporter transcription, actives raise or lower the signal
Outline: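 Cells (human HepG2) carry transiently transfected cis-promoter reporter transcription units. Compounds are incubated 24 h, total RNA is reverse-transcribed and amplified, and labelled fragments are resolved by capillary electrophoresis. Curves use DMSO as baseline.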

Measured: outcome

Sequence of Hepatocyte nuclear factor 3-beta (Homo sapiens) (Q9Y261 whole entry, looked up): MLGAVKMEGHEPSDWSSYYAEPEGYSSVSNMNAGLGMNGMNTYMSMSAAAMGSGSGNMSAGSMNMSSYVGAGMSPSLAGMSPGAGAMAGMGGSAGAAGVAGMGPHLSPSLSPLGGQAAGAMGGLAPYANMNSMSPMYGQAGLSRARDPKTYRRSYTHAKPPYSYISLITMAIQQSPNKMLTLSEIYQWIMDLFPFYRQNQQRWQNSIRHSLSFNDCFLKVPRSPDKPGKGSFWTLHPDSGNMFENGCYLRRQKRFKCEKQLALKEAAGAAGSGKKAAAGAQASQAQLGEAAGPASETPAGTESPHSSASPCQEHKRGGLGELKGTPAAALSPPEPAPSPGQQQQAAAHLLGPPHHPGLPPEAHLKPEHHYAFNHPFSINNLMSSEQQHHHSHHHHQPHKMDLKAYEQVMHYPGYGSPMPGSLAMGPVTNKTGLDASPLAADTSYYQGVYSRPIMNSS
Sequence of Hypoxia-inducible factor 1-alpha (Homo sapiens) (Q16665 whole entry, looked up): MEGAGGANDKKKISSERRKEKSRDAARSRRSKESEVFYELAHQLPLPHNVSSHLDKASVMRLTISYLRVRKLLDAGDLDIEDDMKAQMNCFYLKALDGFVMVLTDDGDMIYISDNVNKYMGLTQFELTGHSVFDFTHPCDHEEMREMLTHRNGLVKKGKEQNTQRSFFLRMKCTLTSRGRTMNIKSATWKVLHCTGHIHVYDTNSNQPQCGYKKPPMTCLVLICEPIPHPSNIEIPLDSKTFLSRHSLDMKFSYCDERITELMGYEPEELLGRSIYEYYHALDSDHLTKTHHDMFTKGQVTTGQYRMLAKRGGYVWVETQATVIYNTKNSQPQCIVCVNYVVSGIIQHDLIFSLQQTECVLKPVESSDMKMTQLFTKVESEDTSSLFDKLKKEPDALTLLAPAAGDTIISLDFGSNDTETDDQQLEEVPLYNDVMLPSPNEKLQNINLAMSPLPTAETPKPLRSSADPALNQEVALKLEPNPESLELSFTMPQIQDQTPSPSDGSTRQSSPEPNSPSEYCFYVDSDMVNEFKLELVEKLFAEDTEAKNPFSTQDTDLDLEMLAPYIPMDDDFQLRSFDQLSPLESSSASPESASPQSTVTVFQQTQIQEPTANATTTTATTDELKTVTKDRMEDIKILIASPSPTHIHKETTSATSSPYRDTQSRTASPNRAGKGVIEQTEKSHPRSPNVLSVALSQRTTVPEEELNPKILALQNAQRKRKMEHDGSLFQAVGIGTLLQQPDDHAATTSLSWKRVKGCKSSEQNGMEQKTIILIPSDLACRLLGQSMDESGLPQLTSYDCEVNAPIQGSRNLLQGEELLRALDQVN
Sequence of Heat shock factor protein 1 (Homo sapiens) (Q00613 whole entry, looked up): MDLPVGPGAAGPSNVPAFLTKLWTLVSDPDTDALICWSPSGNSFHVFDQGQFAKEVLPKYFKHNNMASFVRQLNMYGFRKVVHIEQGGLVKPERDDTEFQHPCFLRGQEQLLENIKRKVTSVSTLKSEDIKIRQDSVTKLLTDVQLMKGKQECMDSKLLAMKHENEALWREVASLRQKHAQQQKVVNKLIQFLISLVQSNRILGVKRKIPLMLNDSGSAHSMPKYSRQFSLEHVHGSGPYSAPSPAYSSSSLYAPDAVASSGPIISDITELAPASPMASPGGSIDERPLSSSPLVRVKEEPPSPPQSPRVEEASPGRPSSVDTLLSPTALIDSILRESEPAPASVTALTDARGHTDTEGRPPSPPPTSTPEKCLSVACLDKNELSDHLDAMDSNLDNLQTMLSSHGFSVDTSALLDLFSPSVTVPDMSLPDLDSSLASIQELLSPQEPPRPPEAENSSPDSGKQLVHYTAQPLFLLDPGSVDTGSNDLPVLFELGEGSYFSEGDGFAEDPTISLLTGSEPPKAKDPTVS
Sequence of Bile acid receptor (Homo sapiens) (Q96RI1 whole entry, looked up, the tested form may be a part): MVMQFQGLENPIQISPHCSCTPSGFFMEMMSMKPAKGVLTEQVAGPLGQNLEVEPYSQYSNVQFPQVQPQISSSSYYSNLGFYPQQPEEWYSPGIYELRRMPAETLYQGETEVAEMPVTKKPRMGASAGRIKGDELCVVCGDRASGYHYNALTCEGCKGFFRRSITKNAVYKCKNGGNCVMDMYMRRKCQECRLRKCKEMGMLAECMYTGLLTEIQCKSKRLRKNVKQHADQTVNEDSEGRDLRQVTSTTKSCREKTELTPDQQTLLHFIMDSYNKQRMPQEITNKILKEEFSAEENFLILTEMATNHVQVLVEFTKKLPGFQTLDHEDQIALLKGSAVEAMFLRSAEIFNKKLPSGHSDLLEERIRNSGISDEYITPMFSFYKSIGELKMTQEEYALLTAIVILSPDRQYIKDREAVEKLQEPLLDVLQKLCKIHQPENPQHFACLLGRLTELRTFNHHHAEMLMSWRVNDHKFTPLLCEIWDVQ
Sequence of Hepatocyte nuclear factor 6 (Homo sapiens) (Q9UBC0 whole entry, looked up): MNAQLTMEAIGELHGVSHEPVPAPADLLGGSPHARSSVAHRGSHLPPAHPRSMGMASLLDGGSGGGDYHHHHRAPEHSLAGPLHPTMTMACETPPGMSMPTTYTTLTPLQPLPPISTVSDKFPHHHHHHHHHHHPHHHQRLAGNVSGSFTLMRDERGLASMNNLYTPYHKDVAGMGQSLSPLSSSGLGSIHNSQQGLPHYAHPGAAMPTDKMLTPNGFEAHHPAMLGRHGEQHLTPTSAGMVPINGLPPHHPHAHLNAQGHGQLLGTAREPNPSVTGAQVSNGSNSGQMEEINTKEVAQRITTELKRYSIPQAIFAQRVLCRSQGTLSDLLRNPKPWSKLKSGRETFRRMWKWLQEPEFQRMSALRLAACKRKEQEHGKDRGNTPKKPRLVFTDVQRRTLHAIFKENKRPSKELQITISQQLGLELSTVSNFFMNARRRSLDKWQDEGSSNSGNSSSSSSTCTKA
Sequence of Transcription factor E2F1 (Homo sapiens) (Q01094 whole entry, looked up): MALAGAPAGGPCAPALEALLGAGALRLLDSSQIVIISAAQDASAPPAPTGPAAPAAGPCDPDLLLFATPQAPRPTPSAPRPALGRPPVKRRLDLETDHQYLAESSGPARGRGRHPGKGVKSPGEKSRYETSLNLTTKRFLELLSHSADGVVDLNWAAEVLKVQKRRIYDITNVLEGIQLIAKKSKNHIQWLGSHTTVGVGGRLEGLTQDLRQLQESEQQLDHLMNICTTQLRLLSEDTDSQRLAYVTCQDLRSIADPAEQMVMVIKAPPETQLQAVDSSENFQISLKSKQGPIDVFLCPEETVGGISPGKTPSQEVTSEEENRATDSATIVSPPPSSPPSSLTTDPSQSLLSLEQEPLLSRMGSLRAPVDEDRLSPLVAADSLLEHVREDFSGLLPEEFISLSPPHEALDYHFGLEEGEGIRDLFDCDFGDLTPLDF

CCC(C)COC(=O)CC(C)C (stereo unspecified)
not listed: [18] | [19] | [20]
inactive: all other assays above

CCC(CC)CO
not listed: [6] | [7] | [15] | [18] | [19] | [20]
inactive: all other assays above

OCC=Cc1ccccc1
not listed: [15] | [18] | [19] | [20]
inactive: all other assays above

CC(=O)CC(C)(C)C1CCCCC1
not listed: [6] | [12] | [18] | [19] | [20]
inactive: all other assays above

O=C(O)c1cccc(Cl)n1
not listed: [14] | [18] | [19] | [20]
inactive: all other assays above

[Cu+]
not listed: [6] | [9] | [13] | [14] | [17] | [20]
inactive: all other assays above

[Cl][Dy]([Cl])[Cl]
not listed: [3]
inactive: all other assays above

c1ccc(Cc2ccccc2)cc1
not listed: [6] | [7] | [18] | [20]
inactive: all other assays above

CCC=C(C)C=O
not listed: [18]
inactive: all other assays above

O=C(O)c1ccco1
not listed: [6] | [14] | [19] | [20]
inactive: all other assays above

CCCCCCCCOS(=O)(=O)O
not listed: [9] | [17] | [18]
inactive: all other assays above

NC(=O)NC(N)=O
not listed: [18] | [19] | [20]
inactive: all other assays above

CCCCCCCCCOS(=O)(=O)O
not listed: [7] | [14] | [18] | [19] | [20]
inactive: all other assays above

CN(C)c1ccc(C=O)cc1
not listed: [18]
inactive: all other assays above

CC(C)Cc1ccc(C(C)C(=O)O)cc1 (stereo unspecified)
not listed: [12] | [14] | [16] | [18] | [20]
inactive: all other assays above

CC(CCO)CC(C)(C)C (stereo unspecified)
not listed: [18] | [20]
inactive: all other assays above

CC/C(=C(\c1ccccc1)c1ccc(OCCN(C)C)cc1)c1ccccc1
not listed: [9] | [18] | [20]
inactive: all other assays above

CCCCN(CCO)CCO
not listed: [6] | [14] | [18] | [20]
inactive: all other assays above
